# Among all 2,100 compounds or so, about 770 (37%) were called active. The list shows a part of the results. Unmarked numbers belong to inactive results.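 Rule for the calls: active = by-eye trace score of 1 for enhancers or -1 for inhibitors, so actives lie on both sides (some results past the limit were not filed as active); inactive = score 0, or 3 fluorescent, or 4 baseline rise.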
# Target: G protein-activated inward rectifier potassium channel 2 (Homo sapiens) + G protein-activated inward rectifier potassium channel 1 (Homo sapiens) (UniProt P48051+P48549)
# Sequence (P48051 whole entry, looked up): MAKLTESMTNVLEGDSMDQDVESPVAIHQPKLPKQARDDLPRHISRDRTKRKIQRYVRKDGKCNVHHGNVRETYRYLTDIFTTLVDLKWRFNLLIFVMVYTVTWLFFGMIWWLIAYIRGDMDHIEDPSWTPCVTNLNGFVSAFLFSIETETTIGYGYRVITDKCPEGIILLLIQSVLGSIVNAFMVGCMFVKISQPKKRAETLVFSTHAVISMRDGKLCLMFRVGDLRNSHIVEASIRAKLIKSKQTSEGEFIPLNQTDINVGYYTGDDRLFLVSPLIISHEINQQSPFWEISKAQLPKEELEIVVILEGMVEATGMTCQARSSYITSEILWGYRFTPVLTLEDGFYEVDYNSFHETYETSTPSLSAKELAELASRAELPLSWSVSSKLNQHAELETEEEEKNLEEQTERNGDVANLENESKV
# Sequence (P48549 whole entry, looked up): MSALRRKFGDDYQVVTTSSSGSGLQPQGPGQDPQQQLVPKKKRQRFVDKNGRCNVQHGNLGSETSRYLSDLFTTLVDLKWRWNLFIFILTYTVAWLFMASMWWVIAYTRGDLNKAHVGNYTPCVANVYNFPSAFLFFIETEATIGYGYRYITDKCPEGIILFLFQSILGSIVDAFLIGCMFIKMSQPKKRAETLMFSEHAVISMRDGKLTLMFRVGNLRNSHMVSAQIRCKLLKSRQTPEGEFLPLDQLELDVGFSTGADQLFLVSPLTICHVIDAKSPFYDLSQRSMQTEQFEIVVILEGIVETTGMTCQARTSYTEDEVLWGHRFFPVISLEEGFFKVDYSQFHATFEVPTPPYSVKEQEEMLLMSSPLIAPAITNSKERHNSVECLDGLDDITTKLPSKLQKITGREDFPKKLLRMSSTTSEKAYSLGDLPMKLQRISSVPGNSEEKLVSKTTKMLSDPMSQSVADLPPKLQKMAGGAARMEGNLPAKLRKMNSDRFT
# Assay: GIRK1/2 thallium flux modulators, retest, confirmation, cell-based, HEK293 rmGlu8/hGIRK1/2, FluoZin-2 (AID 623911)
# Conditions: HEK293 rmGlu8/hGIRK1/2, thallium flux FluoZin-2; actives lie on both sides; glutamate co-added at its EC20 level
row,Structure (SMILES),manual score
1,S=c1[nH]cnc2scc(-c3ccccc3)c12,1 (active)
2,COC(=O)Cn1c(CN2CCc3ccccc3C2)nc2c1c(=O)n(C)c(=O)n2C,0
3,COCCNCCOc1ccccc1-c1ccccc1,-1 (active)
4,CN1CCN(c2ccccc2NS(=O)(=O)c2ccc3c(c2)CCN3C(=O)C2CCC2)CC1,-1 (active)
5,COc1ccc(N2CCCn3c2nc2c3c(=O)n(Cc3ccccc3F)c(=O)n2C)c(OC)c1,-1 (active)
6,O=C(NC(=S)NCc1ccccc1)c1ccccc1F,0.5
7,CCCCCCCC1CC(CSC(=N)N)OC1=O (stereo unspecified),-1 (active)
8,CN=C1S/C(=C\c2cc(C)n(-c3ccccc3F)c2C)C(=O)N1C,0
9,Cc1cccc(N2CCN(C(=O)c3ccc(Cl)c(S(=O)(=O)N4CCc5ccccc5C4)c3)CC2)c1C,0
10,O=C(/C=C/c1ccccc1)NC(NC(=S)Nc1cc(Cl)ccc1Cl)C(Cl)(Cl)Cl (stereo unspecified),1 (active)
11,Cc1ccc(Cl)cc1NC(=S)NCc1cccn1C,1 (active)
12,CCOc1ccccc1N1CCN(S(=O)(=O)c2cccs2)CC1,0
13,CC1=C(C(=O)Nc2cccnc2)C(c2ccc3c(c2)OCO3)C2=C(CCCC2=O)N1 (stereo unspecified),-0.5
14,Cc1cccc(NC(=S)NNC(=O)c2sccc2C)c1,1 (active)
15,S=C1NC2=C(CCCC2)C2(CCCCC2)N1,0
16,Cc1ccccc1OCC(=O)N/N=C/c1cccn1C,1 (active)
17,CN(C)S(=O)(=O)N(CC(=O)Nc1ccc2ccccc2c1)c1ccccc1,1 (active)
18,COC(=O)c1cccc(NC(=S)Nc2cccc(Cl)c2Cl)c1,0
19,COC(=O)c1ccc2c(=O)n(CC3CCCO3)c(=S)[nH]c2c1 (stereo unspecified),0
20,Cc1c(C(=O)NCc2cccnc2)oc2ccc(S(=O)(=O)N3CCC4(CC3)OCCO4)cc12,0
21,CC(C)N(Cc1nc(-c2ccccc2)no1)C(=O)CSc1ccccc1,0
22,O=C(CSc1nc(-c2ccccc2)cc(=O)[nH]1)N1CCc2ccccc21,0
23,CCCC(=O)Nc1ccccc1N1CCN(C(=O)c2ccccc2)CC1,-0.5
24,Cc1cccc(S(=O)(=O)Nc2cccc3c2C(=O)c2ccccc2-3)c1,0
25,COc1ccc(/C(C)=N/NC(=S)NCc2ccco2)cc1,0
26,Cc1ccc(C(=O)Nc2nc(-c3ccccc3)c(-c3ccccc3)o2)cc1,1 (active)

row,Structure (SMILES),manual score
1,CCOc1[nH]n(-c2ccc(Cl)cc2)c(=O)c1C=Nc1ccc(Cl)cc1,0
2,CCOC(=O)C1=C(NC(=S)NC(=O)c2ccccc2)c2ccccc2CC1(C)C,0
3,CCc1nnc(NS(=O)(=O)c2ccc(NC(=S)NC(=O)c3ccccc3)cc2)s1,0
4,Cc1ccc(-c2nnn(CC(=O)NC3CC4CCC3C4)n2)cc1 (stereo unspecified),1 (active)
5,CCOC(=O)c1cc2n(c1N)-c1ccccc1C2=O,3
6,COc1ccc2nc(NC(=S)N(C)C)sc2c1,1 (active)
7,COc1cc2c(C(=O)N3CCN(C4CCCCC4)CC3)cn(CC(C)C)c(=O)c2cc1OC,-1 (active)
8,CCCCN(C)CC(O)Cn1cc(/C=C/C(=O)c2cccs2)c2ccccc21 (stereo unspecified),3
9,COc1ccc(-c2nc(C#N)c(NCCCN(C)C)o2)cc1OC,0
10,CCOC(=O)C1=C(CC)Nc2ccccc2N=C1NC(=O)Nc1ccc(Cl)c(Cl)c1,1 (active)
11,CCC1CCCCN1C(=O)CSc1nnc(-c2ccco2)o1 (stereo unspecified),0
12,O=C(Nc1nnc(-c2ccc3c(c2)CCCC3)o1)c1ccccc1Cl,1 (active)
13,CN(C(=S)NC(=O)CCCOc1ccc(Cl)cc1Cl)c1ccccc1,0
14,Cc1ccc(C(=O)NC(=S)Nc2ccccc2C(F)(F)F)cc1,1 (active)
15,Cc1ccc(-c2cc(-c3cccs3)[nH]n2)c(O)c1,0
16,COc1ccc(C2C(C(N)=O)=C(C)Nc3nc(-c4cccc(Cl)c4)nn32)cc1OC (stereo unspecified),0
17,CON(c1nc(Cl)nc(N(C)C)n1)S(=O)(=O)c1ccccc1Cl,-1 (active)
18,CCc1cc(-c2n[nH]c(C)c2-c2nc3ccccc3n2C)c(O)c(CN2CCN(C)CC2)c1O,-1 (active)
19,Cc1cc2nc(CCN(C(=S)NCC(C)C)C3CCCC3)[nH]c2cc1C,0
20,Cc1cccc(-n2ncc3c(NCCc4ccc(S(N)(=O)=O)cc4)ncnc32)c1,0
21,COc1cccc(-c2nnc(Nc3nc4c(F)cccc4s3)o2)c1,1 (active)
22,Cn1cc(CCC(=O)NCc2ccc3c(c2)OCO3)c2ccccc21,0
23,CCCCc1ccc(NC(=S)Nc2ccc(Cl)c(S(=O)(=O)N(C)C)c2)cc1,1 (active)
24,CN=C(C)C1=C(O)C(C(=O)OC)C(C)(C)CC1=O (stereo unspecified),0
25,CCOC(=O)N1CCC(n2c(=S)[nH]c3ccccc3c2=O)CC1,0
26,O=C(Nc1nc2ccc(Cl)cc2s1)c1ccc(Br)o1,0

row,Structure (SMILES),manual score
1,CCC(=O)N1CCN(c2ccccc2NC(=O)COc2cccc(C)c2)CC1,-1 (active)
2,Cc1ccc(C2CC2C(=O)NNC(=S)Nc2cccc(Cl)c2)cc1 (stereo unspecified),0
3,O=C(NC(=S)Nc1nc2c(s1)CCCC2)c1ccc(C(=O)c2ccccc2)cc1,0
4,CCNc1ccc2noc3c2c1C(=O)c1ccccc1-3,0
5,O=C(Cc1cccs1)Nc1cccnc1,0
6,COc1cc(C(=S)N2CCCC2)cc(OC)c1OS(=O)(=O)c1ccc(NC(C)=O)cc1,0
7,O=C(COc1ccccc1F)NC1CCN(Cc2ccccc2)CC1,0
8,C1CCC2(CC1)OCC1(CO2)COC2(CCCCC2)OC1,0
9,CCOC(=O)C1(C(C)(C)CC)CC(CSc2nc3ccccc3[nH]2)OC1=O (stereo unspecified),-1 (active)
10,CCN(CC)CCN1C(=O)c2oc3ccccc3c(=O)c2C1c1ccc(F)cc1 (stereo unspecified),0
11,Cc1ccc(-c2nnc(SCC(=O)Nc3ccc4c(c3)OCCO4)n2N)cc1,0
12,CCOC(=O)c1c(NS(=O)(=O)Cc2ccccc2)sc2c1CCCC2,1 (active)
13,CCN1CCCC1CNC(=O)C1CCN(Cc2nc(-c3cccc(Br)c3)oc2C)CC1 (stereo unspecified),-1 (active)
14,COc1ccc(C)cc1NC(=O)NCCC1=CCCCC1,1 (active)
15,CCC1(C)CC(c2csc(N)n2)CCO1 (stereo unspecified),0
16,N#CC1=C(N)Oc2n[nH]c(-c3cccs3)c2C1c1ccco1 (stereo unspecified),3
17,CS(=O)(=O)c1ccc2nc(NC(=O)C3C4C=CC(C4)C3C(=O)O)sc2c1 (stereo unspecified),0
18,COc1ccc(C(=O)NC(=S)N2CCCCC2)cc1,2
19,CC1(C)CC(=S)Nc2ccccc2S1,0
20,COC(=O)C1=NN(C(=O)c2ccc(C)cc2)C(O)(c2ccc(Cl)cc2)C1 (stereo unspecified),1 (active)
21,Cc1cc(C)c2nc(NC(=O)c3cc(C)on3)sc2c1,1 (active)
22,Clc1ccc(OCCn2ccnc2)c(Cl)c1,0
23,CCCCOc1ccccc1C1C(C(=O)OC)=C(C)N(C)C(C)=C1C(=O)OC,-1 (active)
24,COc1cccc(-c2cc(C(=O)NC3CCCC3)no2)c1,0
25,COc1ccc(OCCCN2CCCCCC2)cc1,0
26,C=CCN1CCN(C(c2ccc(Cl)cc2)c2nnnn2CCc2ccc(OC)c(OC)c2)CC1 (stereo unspecified),-1 (active)

row,Structure (SMILES),manual score
1,COc1cccc(NC(=O)C(Sc2nc3ccccc3c(=O)n2CC(C)C)c2ccccc2)c1 (stereo unspecified),0
2,O=C(NC(=S)Nc1ccc2c(c1)OCCO2)c1ccccc1,0.5
3,CCOC(=O)c1cccc(NC(=O)CSc2nnc(C3CCCCC3)n2C)c1,0
4,C/C(=N\NC(=O)COc1ccc(C)cc1C(C)C)c1ccc(-n2ccnc2)cc1,-1 (active)
5,CC(C)N(C(=O)CSc1ncnc2sc(-c3ccccc3)cc12)C(C)C,0
6,CCC(C)NC(=O)CN1C(=O)CC(C)(C)S(=O)(=O)c2ccccc21 (stereo unspecified),0
7,Clc1ccc(Cc2ccc(SCc3ccccc3)nn2)c(Cl)c1,0
8,COc1cccc(N(CC(=O)NCc2cccnc2)S(C)(=O)=O)c1,0
9,CC(C)c1nc(=S)n(-c2ccccc2)[nH]1,0
10,Cc1ccc([N+](=O)[O-])cc1NC(=S)NC(=O)c1ccco1,1 (active)
11,CC(/C=N/NC(=O)c1c(Br)cnn1C)=C\c1ccccc1,0.5
12,Cc1nnc(NC(=O)c2ccco2)s1,0
13,Cc1cccc(N=C2NC(=O)/C(=C/C=C/c3ccco3)S2)c1C,1 (active)
14,CCCCNc1c2c3c(cccc3n(C)c1=O)C(=O)c1ccccc1-2,3
15,CCc1nc2cc(Cl)c(Cl)cc2[nH]1,1 (active)
16,CC1CCCC(NC(=O)Nc2cccs2)C1C (stereo unspecified),1 (active)
17,O=C(O)C1C2C=CC3(CN(C4CCCC4)C(=O)C13)O2 (stereo unspecified),0
18,Cc1ccc2oc(-c3cccc(NC(=S)NC(=O)c4cccs4)c3)nc2c1,0
19,CC(C)C1Cc2c(sc3c2c(=O)n(Cc2ccccc2)c2nncn32)CO1 (stereo unspecified),1 (active)
20,O=C(NCc1ccccc1)c1ccc2c(=O)n(CCCN3CCCC3=O)c(=S)[nH]c2c1,0
21,COc1ccc(C2CC(c3ccc(Cl)c(Cl)c3)Nc3nc(N)nn32)cc1 (stereo unspecified),1 (active)
22,Cc1cccc(NC(=S)NNC(=O)c2csc(C(C)C)c2)c1,1 (active)
23,COC(=O)C(C)N(C(=O)c1cccc2ccccc12)c1c(C)cccc1C (stereo unspecified),-1 (active)

# — PubChem BioAssay AID623911 (Vanderbilt High Throughput Screening Facility, 2012)
